Results as given in paper PMC7862700, “An all-to-all approach to the identification of sequence-specific readers for epigenetic DNA modifications on cytosine”.

Columns and labels:
Assay in all cases: DAPPL (digital affinity profiling via proximity ligation, sequencing); 10 mM Tris-HCl pH 7.5, 50 mM NaCl, 1 mM DTT, 4% glycerol, room temperature, 30 min; GST-TFs on glutathione beads, 16-mer random dsDNA library, 0.1% formaldehyde crosslink after washing; high values mean tight binding
Details in all cases: protein: recombinant; tags: N-terminal GST; dsDNA, one strand shown
ERF = biological target: T1, ERF (Homo sapiens, UniProt P50548 1-548)
T1 sequence: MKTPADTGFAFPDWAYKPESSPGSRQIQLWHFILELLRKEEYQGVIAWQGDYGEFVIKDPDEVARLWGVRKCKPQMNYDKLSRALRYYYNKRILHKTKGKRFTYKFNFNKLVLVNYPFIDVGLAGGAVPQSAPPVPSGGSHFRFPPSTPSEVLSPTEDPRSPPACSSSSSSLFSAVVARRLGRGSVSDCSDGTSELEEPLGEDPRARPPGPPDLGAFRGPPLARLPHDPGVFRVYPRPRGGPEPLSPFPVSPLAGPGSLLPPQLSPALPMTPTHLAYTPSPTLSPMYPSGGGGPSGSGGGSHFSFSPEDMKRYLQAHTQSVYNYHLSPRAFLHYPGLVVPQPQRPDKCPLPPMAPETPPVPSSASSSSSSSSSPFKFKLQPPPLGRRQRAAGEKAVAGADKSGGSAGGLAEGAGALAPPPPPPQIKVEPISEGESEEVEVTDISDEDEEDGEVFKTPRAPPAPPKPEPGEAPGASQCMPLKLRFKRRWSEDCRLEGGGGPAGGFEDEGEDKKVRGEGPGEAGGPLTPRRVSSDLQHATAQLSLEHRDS
How it was run: (§1)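 Sequencing on an Illumina NextSeq500 followed washing, crosslinking with 0.1% formaldehyde, proximity ligation (BsaI/T4 ligase, 1 h, 37 °C) and PCR amplification of pools that had been incubated for 30 min at room temperature with 200 nmole of a random double-stranded 16-mer DNA library in Tris/NaCl/DTT/glycerol buffer. Each pool held DNA-barcoded human transcription factors, expressed in yeast as GST fusions and captured on glutathione beads, plus a tag-only sample. Binding signal is a hexamer's read frequency for a factor divided by its frequency in the tag-only sample.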

ETV3L = biological target: T2, ETV3L (Homo sapiens, UniProt Q6ZN32 1-361)
T2 sequence: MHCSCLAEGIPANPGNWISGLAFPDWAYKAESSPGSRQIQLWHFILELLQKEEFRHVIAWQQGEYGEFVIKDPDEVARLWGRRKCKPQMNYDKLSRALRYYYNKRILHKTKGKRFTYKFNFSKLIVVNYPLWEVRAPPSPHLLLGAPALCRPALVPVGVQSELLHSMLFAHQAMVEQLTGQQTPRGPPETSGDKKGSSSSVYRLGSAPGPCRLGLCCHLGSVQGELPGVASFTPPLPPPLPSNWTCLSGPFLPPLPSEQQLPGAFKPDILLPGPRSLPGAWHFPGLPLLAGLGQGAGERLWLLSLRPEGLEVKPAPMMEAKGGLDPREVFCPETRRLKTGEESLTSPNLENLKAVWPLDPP
How it was run: as §1

ETS2 = biological target: T3, ETS2 (Homo sapiens, UniProt P15036 1-469)
T3 sequence: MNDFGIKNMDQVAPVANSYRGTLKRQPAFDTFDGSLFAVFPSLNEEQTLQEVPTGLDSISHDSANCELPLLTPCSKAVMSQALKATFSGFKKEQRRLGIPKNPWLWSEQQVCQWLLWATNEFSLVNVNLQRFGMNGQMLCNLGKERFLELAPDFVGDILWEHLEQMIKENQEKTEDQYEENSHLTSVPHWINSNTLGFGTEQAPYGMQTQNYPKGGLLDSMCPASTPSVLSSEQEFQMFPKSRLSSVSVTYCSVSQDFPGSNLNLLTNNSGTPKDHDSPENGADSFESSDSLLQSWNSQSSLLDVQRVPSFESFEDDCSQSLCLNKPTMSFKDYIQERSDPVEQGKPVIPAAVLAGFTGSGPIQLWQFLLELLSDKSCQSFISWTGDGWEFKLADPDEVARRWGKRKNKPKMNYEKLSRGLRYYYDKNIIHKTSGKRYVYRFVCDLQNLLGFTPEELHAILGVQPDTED
How it was run: as §1

SPDEF = biological target: T4, SPDEF (Homo sapiens, UniProt O95238 1-335)
T4 sequence: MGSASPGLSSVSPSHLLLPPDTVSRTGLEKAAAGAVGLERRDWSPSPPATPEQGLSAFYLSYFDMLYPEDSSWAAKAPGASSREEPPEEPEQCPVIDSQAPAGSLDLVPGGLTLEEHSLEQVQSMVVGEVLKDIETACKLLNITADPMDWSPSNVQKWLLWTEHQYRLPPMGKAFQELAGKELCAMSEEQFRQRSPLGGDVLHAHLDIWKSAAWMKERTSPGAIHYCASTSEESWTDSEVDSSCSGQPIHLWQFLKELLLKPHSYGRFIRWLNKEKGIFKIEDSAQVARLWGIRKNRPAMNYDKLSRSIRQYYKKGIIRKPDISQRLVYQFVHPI
How it was run: as §1

ETV7 = biological target: T5, ETV7 (Homo sapiens, UniProt Q9Y603 1-341)
T5 sequence: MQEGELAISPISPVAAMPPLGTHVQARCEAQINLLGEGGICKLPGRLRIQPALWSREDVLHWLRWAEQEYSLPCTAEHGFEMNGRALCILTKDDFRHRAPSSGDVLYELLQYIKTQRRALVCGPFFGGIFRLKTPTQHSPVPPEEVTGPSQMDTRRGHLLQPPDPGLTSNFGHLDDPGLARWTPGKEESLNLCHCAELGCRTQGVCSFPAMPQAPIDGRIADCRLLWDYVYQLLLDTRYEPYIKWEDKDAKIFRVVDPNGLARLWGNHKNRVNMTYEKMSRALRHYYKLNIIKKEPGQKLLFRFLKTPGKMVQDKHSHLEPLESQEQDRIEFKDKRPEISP
How it was run: as §1

ELF5 = biological target: T6, ELF5 (Homo sapiens, UniProt Q9UKW6-2 1-255)
T6 sequence: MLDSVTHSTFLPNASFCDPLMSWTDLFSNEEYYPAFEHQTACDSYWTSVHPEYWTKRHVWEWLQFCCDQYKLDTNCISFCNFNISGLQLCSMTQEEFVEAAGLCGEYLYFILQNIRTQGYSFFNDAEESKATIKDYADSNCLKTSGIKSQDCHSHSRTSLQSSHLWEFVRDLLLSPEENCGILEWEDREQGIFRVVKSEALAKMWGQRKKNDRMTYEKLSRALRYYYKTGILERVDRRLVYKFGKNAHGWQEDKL
How it was run: as §1

ETV3 = biological target: T7, ETV3 (Homo sapiens, UniProt P41162-2 1-143)
T7 sequence: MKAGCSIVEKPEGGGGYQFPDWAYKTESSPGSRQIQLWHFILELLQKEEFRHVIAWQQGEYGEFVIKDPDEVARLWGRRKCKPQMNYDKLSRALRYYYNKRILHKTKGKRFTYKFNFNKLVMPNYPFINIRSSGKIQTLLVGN
How it was run: as §1

ETV6 = ETV6 (Homo sapiens, UniProt P41212 1-452)
How it was run: as §1

ETV6, sequence (P41212 whole entry): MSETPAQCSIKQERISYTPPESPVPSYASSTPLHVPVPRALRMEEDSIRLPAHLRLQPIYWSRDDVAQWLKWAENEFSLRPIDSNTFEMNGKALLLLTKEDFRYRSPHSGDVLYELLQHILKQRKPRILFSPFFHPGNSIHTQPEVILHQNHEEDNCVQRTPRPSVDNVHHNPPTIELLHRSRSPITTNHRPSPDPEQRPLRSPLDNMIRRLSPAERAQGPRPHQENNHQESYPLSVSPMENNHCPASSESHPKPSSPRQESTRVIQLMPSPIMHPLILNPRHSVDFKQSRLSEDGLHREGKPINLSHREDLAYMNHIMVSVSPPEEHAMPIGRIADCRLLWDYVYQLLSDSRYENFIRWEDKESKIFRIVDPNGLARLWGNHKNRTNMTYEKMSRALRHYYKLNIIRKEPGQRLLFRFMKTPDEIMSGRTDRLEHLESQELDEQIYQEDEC

| Sequence | binding signal (ERF) | binding signal (ETV3L) | binding signal (ETS2) | binding signal (SPDEF) | binding signal (ETV7) | binding signal (ELF5) | binding signal (ETV3) | binding signal (ETV6) |
| --- | --- | --- | --- | --- | --- | --- | --- | --- |
| TTCCAA | 1.27 fold enrichment (6-mer frequency, TF over GST control) | 1.3 fold enrichment (6-mer frequency, TF over GST control) | 1.25 fold enrichment (6-mer frequency, TF over GST control) | 1.29 fold enrichment (6-mer frequency, TF over GST control) | 1.27 fold enrichment (6-mer frequency, TF over GST control) | 1.21 fold enrichment (6-mer frequency, TF over GST control) | 1.22 fold enrichment (6-mer frequency, TF over GST control) | 1.29 fold enrichment (6-mer frequency, TF over GST control) |
| CAATAA | 1.15 fold enrichment (6-mer frequency, TF over GST control) | 1.13 fold enrichment (6-mer frequency, TF over GST control) | 1.19 fold enrichment (6-mer frequency, TF over GST control) | 1.05 fold enrichment (6-mer frequency, TF over GST control) | 1.06 fold enrichment (6-mer frequency, TF over GST control) | 1.06 fold enrichment (6-mer frequency, TF over GST control) | 1.14 fold enrichment (6-mer frequency, TF over GST control) | 1.12 fold enrichment (6-mer frequency, TF over GST control) |
| GAAATA | 1.45 fold enrichment (6-mer frequency, TF over GST control) | 1.48 fold enrichment (6-mer frequency, TF over GST control) | 1.51 fold enrichment (6-mer frequency, TF over GST control) | 1.52 fold enrichment (6-mer frequency, TF over GST control) | 1.6 fold enrichment (6-mer frequency, TF over GST control) | 1.73 fold enrichment (6-mer frequency, TF over GST control) | 1.54 fold enrichment (6-mer frequency, TF over GST control) | 1.75 fold enrichment (6-mer frequency, TF over GST control) |
| TGGATG | 1.46 fold enrichment (6-mer frequency, TF over GST control) | 1.53 fold enrichment (6-mer frequency, TF over GST control) | 1.4 fold enrichment (6-mer frequency, TF over GST control) | 1.53 fold enrichment (6-mer frequency, TF over GST control) | 1.68 fold enrichment (6-mer frequency, TF over GST control) | 1.45 fold enrichment (6-mer frequency, TF over GST control) | 1.57 fold enrichment (6-mer frequency, TF over GST control) | 1.44 fold enrichment (6-mer frequency, TF over GST control) |
